# UHRF1 binding: UHRF1 methylated DNA binding inhibitors, primary screen, counter-screen for MBD2 inhibitor project, biochemical, TR-FRET, human UHRF1, single concentration. UHRF1 binding to methylated oligo. actives 0.75% (n = 370,000). AID 687016, 2013. inhibition, % at 4.4 µM; in the data active means inhibition above about 21%;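 further: UHRF1 SRA domain binding a hemimethylated CpG hairpin DNA probe; 0% = median of test compound wells and 100% = reference inhibitor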
# DNMT1 block: human DNMT1 methyltransferase inhibitors, primary screen, biochemical, molecular beacon, fluorescence, HinP1I cleavage, uHTS. DNA (cytosine-5)-methyltransferase 1 (Homo sapiens), P26358. inhibition (reported as % activation of signal), % at 10 µM. actives 0.83% (n = 360,000); in the data active means inhibition above about 50%
# rCAG RNA binder: binders of r(CAG) RNA repeats, primary screen, biochemical, fluorescence. r(CAG) RNA repeat, TO-PRO-1 dye displacement fluorescence. inhibition, % at 3 µM. actives 1.3% (n = 370,000). AID 651821, 2012;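 active means inhibition above the plate cutoff, the mean of all test compounds on that plate plus 3 SD, cut at about 35% in these data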;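 further: 0% = DMSO alone and 100% = 100 µM mitoxantrone as full dye displacement; higher means more dye released from RNA so lower well fluorescence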
# LEDGF integ inh: blockers of LEDGF/p75-dependent integrase strand transfer – biochemical, TR-FRET, high throughput, primary screen | TR-FRET IN-LEDGF/p75 DNA integration, Eu/Cy5 | inhibition, % at 3.7 µM | HIV-1 integrase (with human LEDGF/p75) | AID 743269, 2014 | actives 0.64% (n = 370,000);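 active means inhibition above the screen-wide mean plus 3 SD, cut at about 13% in these data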;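 further: signal is the Cy5 over europium emission ratio at 671 and 618 nm; 0% = plate median of compound wells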
# PG9 binder: binders of HIV-1 gp120 antibody PG9, primary screen, biochemical, TR-FRET; HIV-1 gp120 / PG9 antibody interaction; TR-FRET gp120-PG9 antibody binding; inhibition, % at 6.7 µM; actives 0.43% (n = 360,000); AID 624416, 2012; in the data active means inhibition above about 8.5%
# MBD2 DNA inh: inhibitors of MBD2 binding to methylated DNA, primary screen, biochemical, TR-FRET, DNA-binding domain, human; Methyl-CpG-binding domain protein 2 (Homo sapiens), Q9UBB5; MBD2 binding to methylated oligonucleotide; inhibition, % at 4.4 µM; actives 0.31% (n = 370,000); AID 686964, 2013; in the data active means inhibition above about 13%
# Target sequence (Q9UBB5 whole entry, looked up, the tested form may be a part): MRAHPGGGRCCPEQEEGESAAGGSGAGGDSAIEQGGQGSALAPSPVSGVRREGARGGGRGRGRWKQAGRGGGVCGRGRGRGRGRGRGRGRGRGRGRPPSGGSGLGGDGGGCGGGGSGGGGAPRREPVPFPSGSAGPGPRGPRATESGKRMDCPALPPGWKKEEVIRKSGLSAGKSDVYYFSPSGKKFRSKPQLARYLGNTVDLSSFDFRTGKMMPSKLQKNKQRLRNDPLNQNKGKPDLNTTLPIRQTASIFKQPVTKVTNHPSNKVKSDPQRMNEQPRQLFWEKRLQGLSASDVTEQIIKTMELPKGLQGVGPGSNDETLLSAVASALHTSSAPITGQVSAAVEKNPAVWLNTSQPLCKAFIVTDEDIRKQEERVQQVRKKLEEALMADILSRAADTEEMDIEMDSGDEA
# rCAG binder conf: small molecules binding CAG repeat RNA – biochemical, fluorescence, confirmation. actives 70% (n = 4,300). r(CAG) RNA repeat, TO-PRO-1 dye displacement fluorescence. inhibition, % at 3 µM. shares compounds with rCAG RNA binder;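 active means inhibition above a per-plate cutoff, the mean inhibition of sample wells plus 3 SD, cut at about 35% in these data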;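 further: loss of TO-PRO-1 fluorescence as compound displaces dye from 1x1 AA loop RNA; 0% = DMSO only wells and 100% = 100 µM mitoxantrone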
# dCAG dye counter: displacement of TO-PRO-1 from CAG DNA duplex, counter-screen for rCAG RNA repeat binder project, biochemical, fluorescence, TO-PRO-1 dye, d(CAG) DNA oligo; shares compounds with rCAG RNA binder; d(CAG) DNA oligo TO-PRO-1 dye displacement; inhibition, % at 3 µM; actives 94% (n = 4,300);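 active means inhibition above its plate's cutoff, the mean test-well inhibition plus 3 SD, cut at about 4.8% in these data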;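 further: 0% = DNA dye mix with DMSO and 100% = 100 µM mitoxantrone; hits displace the dye from DNA and so lower well fluorescence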
# DNA CAG DR: inhibitors of DNA CAG/GTC TO-PRO-1 complex, dose response, counter-screen for rCAG RNA repeat binder project, biochemical, fluorescence, TO-PRO-1 dye; shares compounds with rCAG RNA binder; DNA CAG/GTC duplex TO-PRO-1 dye displacement fluorescence; IC50, µM; actives 20% (n = 250); AID 686960, 2013; in the data active means IC50 below about 10 µM
# The depositor's hits bear a star; i = inactive; / = no result shown. An excerpt weighted towards active compounds, which were near 3.5% of everything screened.
SMILES,UHRF1 binding,DNMT1 block,rCAG RNA binder,LEDGF integ inh,PG9 binder,MBD2 DNA inh,rCAG binder conf,dCAG dye counter,others
C[C@@H](NC(=O)c1[nH]cnc1C(=O)Nc1ccccc1F)c1ccccc1,-2.0,5.1,6.9,2.4,0.2,0.6,/,/,
Clc1cccc(Cc2c(-c3cccc(Br)c3)nc3ccc(Br)cn23)c1,-2.7,16.2,52.4*,0.7,1.1,-1.5,39.1*,9.1*,
CCCCC[C@@H]1C=C(C(=O)O)[C@H](c2ccc(OC)c(OC)c2)N1S(=O)(=O)c1ccc(C)cc1,-0.2,0.1,49.9*,2.3,-1.0,-6.3,43.6*,13.6*,
CC(C)[C@H](Nc1nc(-c2ccccc2)nc2c1oc1ccccc12)C(=O)O,2.7,-1.2,58.0*,5.8,-0.9,5.5,42.2*,10.8*,
O=C(Nc1ccc2c(c1)CCCN2C(=O)c1cccs1)c1ccccc1,-3.5,-0.2,-1.3,-0.8,-0.7,1.6,/,/,
O=C(/C=C/c1ccco1)NC(=S)Nc1cccc(-c2nc3ccccc3o2)c1,-2.1,2.0,35.0*,1.0,0.2,1.9,21.8,12.7*,
O=C(O)CCCn1c(O)c(C=C2N=c3ccccc3=N2)sc1=S,-6.7,3.3,45.0*,1.5,-5.1,-8.3,28.9,6.7*,
O=C(CSCCO)Nc1cccc(C(F)(F)F)c1,3.6,1.4,-2.0,-0.2,3.0,7.2,/,/,
COc1cc(Br)c(/C=C/c2ccc3cccc(O)c3n2)cc1OC,-2.9,-8.8,13.9,5.8,-1.1,-3.0,/,/,
N#Cc1ccc(C(=O)N2CCCC(c3cc(C(=O)NCc4cccnc4)no3)C2)cc1 (stereo unspecified),1.2,5.4,0.9,1.1,-1.8,-2.0,/,/,
N#Cc1c(SCC(=O)Nc2cccc(C(F)(F)F)c2)sc2c(O)cc(=O)[nH]c12,6.7,7.0,51.7*,-3.2,-2.7,3.1,35.1*,15.0*,
FC(F)(F)c1cc(CNC2CCC23CCC(c2ccccc2)CC3)ccc1Cl (stereo unspecified),-3.0,/,/,0.7,/,-0.9,/,/,
O=C(C(=O)N1CCC(Cc2ccccc2)CC1)c1cccs1,3.9,/,1.0,1.1,-0.9,9.2,/,/,
CCCCOC(=O)Cn1c(=O)oc2ccc(C)cc21,1.7,0.1,-1.9,-1.8,1.9,-2.2,/,/,
Cc1cccc(S(=O)(=O)Nc2nc3ccccc3nc2NCc2ccco2)c1,-0.6,0.1,44.0*,-1.9,-2.0,-2.6,32.3,7.3*,
O=C(O)c1ccccc1Nc1cccc(OCc2ccc3ccccc3n2)c1,3.0,4.5,70.3*,3.3,-2.7,1.1,70.7*,30.9*,DNA CAG DR=i
CC(C)[C@H](NC(=O)c1ccc(Cl)cc1Cl)C(=O)NNC(=O)c1ccco1,-2.0,-1.9,1.0,3.2,0.8,1.5,/,/,
CCCCN1C(=O)N2Cc3ccc(C)cc3C2CS1(=O)=O (stereo unspecified),1.4,/,3.0,-0.6,/,-5.2,/,/,
O=c1c(C=Nc2cccc(C(F)(F)F)c2)c[nH]n1-c1cccc(Cl)n1,-3.8,1.1,6.5,-3.8,-0.9,2.3,/,/,
